# Experimental data from PubChem BioAssay AID686978 (National Center for Advancing Translational Sciences (NCATS), 2013).
# Out of some 420,000 compounds screened, about 64,000 (15%) were called active. About 27% were inconclusive and are not listed. A selection follows. Values without a mark were called inactive. Calls follow the shape of the dose curve; as a rule, active = well fitted inhibition curve with a large enough effect; inconclusive = small, poorly fitted or top-dose-only effect; inactive = flat fitted curve, though single readings scatter.
# Experiment: qHTS for Inhibitors of human tyrosyl-DNA phosphodiesterase 1 (TDP1): qHTS in cells in absence of CPT; also: nearly all actives have a fitted effect of over 55% in size
# Conditions: DT40 Tdp1-/- hTDP1 cells, no CPT, ATP luminescence, 48 h; activity change, negative = growth inhibition: at 46.2 µM (top of the series)
# Summary of the method: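 Growth of hTDP1-complemented DT40 Tdp1-knockout cells is measured by ATP luminescence after at least 48 hr compound exposure at 37 °C, with DMSO substituting for the 20 nM CPT used in the parallel screen.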
# % is scaled to controls: 0 for no effect and ±100 for the full control effect; potency is read from the fitted curve at half-maximal effect.
Structure (SMILES),"activity change, negative = growth inhibition",Potency
Cc1ccc(S(=O)(=O)N2CCCC2CO)cc1 (stereo unspecified),0.298%,–
CC(=O)Nc1ccc(-c2cn3cccnc3n2)cc1,-11.3%,–
Cn1cccc1C(=O)N1CCC2(CC1)CN(c1cccc(-c3ccccc3)c1)C2,–,16.4 µM (active)
C/C(=N/NC(=O)c1ccn(C)n1)c1ccncc1,14.9%,–
CCCOc1ccc(/C(O)=C2/C(=O)C(=O)N(CCN(C)C)C2c2ccc(OC)c(OC)c2)cc1 (stereo unspecified),-12.4%,–
COc1cc(OC)c(-n2c(C)cc(C=O)c2C)cc1Cl,-14.2%,–
Cc1ccc(C)c(C(=O)N2CCC(n3nccc3NC(=O)C3CC3)CC2)c1,-4.33%,–
O=C1CC(c2ccccc2)C(c2ccccc2)=NN1 (stereo unspecified),-23.2%,–
Cc1cccc(NC(=O)CN2C(=O)c3ccccc3C2=O)c1C,1.62%,–
COc1ccc(CNC(=O)COCc2cc(-c3cccs3)on2)cc1OC,–,23.1 µM (active)
CCOc1ccccc1-c1nc(CN2CCC(C(=O)N3CCOCC3)CC2)c(C)o1,0.579%,–
C=CCN(CC=C)S(=O)(=O)c1ccc(C(=O)Nc2nc3c(s2)CCc2ccccc2-3)cc1,–,10.3 µM (active)
COC(=O)Cc1csc(/N=C/c2c(O)n(-c3cccc(C(F)(F)F)c3)c(=O)c3ccccc23)n1,–,16.4 µM (active)
O=C(c1ccc(CS(=O)Cc2ccccc2Cl)o1)N1CCN(c2ccccc2)CC1 (stereo unspecified),–,20.6 µM (active)
CC(C)(c1ccccc1)c1ccc(OCCN)cc1,–,11.6 µM (active)
COc1cc(C(CC(=O)NCCC(C)C)N2Cc3ccccc3C2=O)cc(OC)c1OC (stereo unspecified),-26.2%,–
CCCOc1cccc(C(=O)Nc2cccc(NC(=O)c3ccc(C(C)(C)C)cc3)c2)c1,–,29.1 µM (active)
O=C(CNC(=O)c1ccc(Br)o1)Nc1ccccc1,22.8%,–
O=C(CSc1ccc(Cl)cc1)NC1CC1,-18.7%,–
NC(CSC12CC3CC(CC(C3)C1)C2)C(=O)O (stereo unspecified),-1.44%,–
O=C(Nc1ccc2c(c1)CCC2)c1cccc(S(=O)(=O)Nc2ccccc2Cl)c1,-14.2%,–
O=C(c1cn2ccccc2n1)N1CCc2c([nH]c3ccccc23)C1c1ccccn1 (stereo unspecified),-8.01%,–
CCNC(=S)NNC(=O)c1ccc2ncccc2c1,-5.48%,–
O=C(O)CCN(Cc1ccccc1)S(=O)(=O)c1c(Cl)cccc1Cl,12.7%,–
COc1cc(-c2nc(S(=O)(=O)c3ccc(Cl)cc3)c(N(C)C)o2)cc(OC)c1OC,-18.5%,–
COc1cc(C(=O)Nc2nccs2)cc(OC)c1OC,-26.6%,–

Structure (SMILES),"activity change, negative = growth inhibition",Potency
Cc1noc(C)c1NC(=O)Nc1cccc2c1O[C@H](CN(C)S(=O)(=O)c1c(C)noc1C)[C@@H](C)CN([C@H](C)CO)C2=O,7.28%,–
COc1ccc(C(c2nnnn2C2CCCC2)N2CCN(C/C=C/c3ccccc3)CC2)cc1 (stereo unspecified),–,16.4 µM (active)
CC(NC(=O)COc1cccnc1[N+](=O)[O-])c1ccc(Cl)cc1Cl (stereo unspecified),-2.29%,–
Cc1ccc(S(=O)(=O)NCCC(=O)Nc2ccc(C)c(Cl)c2)cc1C,-5.78%,–
Cc1nn(CCOc2ccccc2)c(=O)n1-c1ccccc1F,3.28%,–
Cc1onc(C(=O)NN)c1-c1csc(COc2ccccc2)n1,-4.22%,–
CCCCC(=O)NCc1ccc(F)cc1,-5.14%,–
O=c1oc2ccc(C#CC3(O)CCCCC3)cc2cc1-n1cc(-c2ccsc2)nn1,-28.1%,–
O=c1c(F)cn(C2CCCO2)c(=O)n1Cc1ccccc1Cl (stereo unspecified),7.15%,–
CSCCC1NC2(C(=O)Nc3ccc(Cl)cc32)[C@@H]2C(=O)N(C3CCCC3)C(=O)[C@H]12 (stereo partly specified),–,20.6 µM (active)
Cc1cc(C(=O)COC(=O)c2cccs2)c(C)n1-c1c(C)n(C)n(-c2ccccc2)c1=O,-23.7%,–
Cc1ccc(S(=O)(=O)N2CCOCC2)cc1NC(=O)CSc1nnc(N)s1,-2.06%,–
CCN(CC)S(=O)(=O)c1ccc2c3c(cccc13)C(=O)S2,-13.9%,–
CN(C)CCCN(Cc1cc2cc3c(cc2[nH]c1=O)OCCO3)C(=O)NC1CCCCC1,-27.3%,–
Oc1ccc(N=Nc2nccs2)c(O)c1,–,20.6 µM (active)
CCC(C)N(C(=O)CSc1nnnn1-c1ccccc1OC)C1CCS(=O)(=O)C1 (stereo unspecified),15.2%,–
COc1cc(/C=C/C(=O)OCC(=O)NC2CC2)cc(OC)c1OC,-6.43%,–
COc1ccc(CCn2c(=N)c(C(=O)NCc3ccco3)cc3c(=O)n4cccc(C)c4nc32)cc1,–,11.6 µM (active)
COc1ccccc1CNc1cc(-c2ccccc2CN(C)C)ncn1,-17.6%,–
COC(=O)c1cc(C(=O)N(Cc2ccccc2)c2ccccn2)cc([N+](=O)[O-])c1,-1.59%,–
CC(C)Cc1cc(C(=O)Nc2cc(Br)ccc2O)no1,–,14.6 µM (active)
CCOc1ccc(-n2c(SC(C)C(=O)OC)nc3c(c2=O)SCC3)cc1 (stereo unspecified),-8.8%,–
CCOc1ncccc1C(=O)OCC(=O)N1c2ccccc2CC1C (stereo unspecified),-1.22%,–
Cc1[nH]n(C)c(=O)c1C(=O)c1c(-c2c(Cl)cccc2Cl)noc1C,-8.02%,–
Cc1ccccc1OCC(=O)Nc1ccc2c(c1)ncn2C,-1.77%,–
CCO[C@H]1OC(C(=O)N2CCOCC2)=C[C@@H](c2ccc3c(c2)OCO3)[C@@H]1CCCO,2.7%,–

Structure (SMILES),"activity change, negative = growth inhibition",Potency
NC(=O)Cn1cc(/C=N\NS(=O)(=O)c2ccccc2)c2ccccc21,19.2%,–
CCOC(=O)C1(CCOC)CCN(Cc2cc3ccccc3s2)CC1,–,16.4 µM (active)
Cc1cc(C)n(CC(C)NCc2c(C(=O)N3CCOCC3)nc3c(C)cccn23)n1 (stereo unspecified),26.9%,–
C[C@@H]1O[C@@H](OC[C@H]2O[C@@H](Oc3c(-c4cccc(O)c4O)oc4cc(O)cc(O)c4c3=O)[C@H](O)[C@@H](O)[C@@H]2O)[C@H](O)[C@H](O)[C@H]1O,-5.29%,–
O=C(O)/C=C/c1ccc2c(c1)OCCO2,2.37%,–
Cn1nccc1/C=N\NC(=O)c1ccc(Cl)cc1,5.3%,–
Cc1ccc(Cl)cc1NC(=O)C1CCN(S(C)(=O)=O)CC1,-1%,–
Cn1nccc1NC(=O)CC(CC(=O)O)c1ccccc1 (stereo unspecified),2.44%,–
CCCCn1c(=N)c(S(=O)(=O)c2ccccc2)cc2c(=O)n3cccc(C)c3nc21,-17.6%,–
Cc1cc(NC(=O)CSc2nnc(-c3ccc(Cl)s3)o2)no1,–,16.4 µM (active)
CCOC(=O)CSc1nnc(CNc2ccc(F)cc2)o1,-5.09%,–
Cn1c(=NC(=O)C2CC2)sc2cc(F)cc(F)c21,1.11%,–
CC(C)C1CC2=C(C(=O)OC(C)(C)O2)C(c2ccc(F)cc2)O1 (stereo unspecified),-0.527%,–
O=C(NN=Cc1ccc([N+](=O)[O-])cc1)C1CC1,-13.3%,–
COc1ccc(C(=O)N(C)Cc2ccc(OC)c(OC)c2OC)cc1S(=O)(=O)N1CCOCC1,21.5%,–
Cc1ccc(C(=O)NCCc2nnc(SCC(=O)Nc3cccc(C(=O)O)c3)n2C)cc1,14.4%,–
CC(C)c1ccc(NS(=O)(=O)c2cn(C)c(=O)n(C)c2=O)cc1,-14.9%,–
CC(C(=O)NCCc1ccc(S(N)(=O)=O)cc1)N1C(=O)CC(C)(C)Sc2ccccc21 (stereo unspecified),-15.5%,–
O=c1c2ccccc2cnn1Cc1n[nH]c(=S)n1-c1ccccc1F,-6.52%,–
CCOCCCNC(=O)c1c[nH]c2cc(C)ccc2c1=O,-26.3%,–
COc1ccc(Nc2nc(N)nc(CSC(=S)N3CCC(C)CC3)n2)cc1,-11.9%,–
CC12CCC(C(=O)N3CCN(c4ncccn4)CC3)(c3nc4ccccc4nc31)C2(C)C (stereo unspecified),–,23.1 µM (active)
CCCCCCNC(=O)CSc1nccn1Cc1ccccc1,-20.3%,–
CC(C)c1ccc(NS(=O)(=O)c2ccc3[nH]cc(C(=O)NC4CCCC4)c(=O)c3c2)cc1,-18%,–
COc1cccc(-c2cc(NCCc3c[nH]c4ccc(OC)cc34)ncn2)c1,–,23.1 µM (active)
CSc1ncnc2c1ncn2CC(=O)C1CCC2C3CCC4=CC(=O)CCC4(C)C3CCC12C (stereo unspecified),–,5.8 µM (active)

Structure (SMILES),"activity change, negative = growth inhibition",Potency
Cc1cccc(NC(=O)Cn2c(=O)n(CCC(C)C)c(=O)c3cccnc32)c1,-23.8%,–
CC(C)N(C)C(=O)CCc1nnc(CCc2c[nH]c3ccccc23)o1,-6.57%,–
Cc1ccc2nsnc2c1NC(=O)c1ccccc1[N+](=O)[O-],-17.5%,–
CCNC(=S)NNC(=O)C1CCN(Cc2ccccc2)CC1,-8.75%,–
O=C(c1cc2cc(Br)cc(Br)c2oc1=O)N1CCOCC1,3.73%,–
O=C(NC(c1ccccc1)c1ccccc1)N1CCN(CCO)CC1,-19%,–
Cc1cccc(N2CCN(S(=O)(=O)c3ccc4[nH]c5c(c4c3)CCCCC5)CC2)c1C,–,4.61 µM (active)
Cn1c(=O)c2cc(NC(=O)NCCc3cccs3)ccc2n1Cc1cccc(C(F)(F)F)c1,–,23.1 µM (active)
COc1ccc2[nH]cc(CCN3C(=O)c4ccc(C(=O)O)cc4C3=O)c2c1,-14.5%,–
COc1ccc(NC(=O)C(Br)C(C)C)cc1 (stereo unspecified),-12.5%,–
CS(=O)(=O)c1ccc2nc(NC(=O)c3ccc(N4CCCC4=O)cc3)sc2c1,-0.935%,–
O=C(O)c1c(Br)c(Br)c(Br)c(Br)c1C1c2ccc(O)cc2Oc2cc(O)ccc21,-2.04%,–
O=c1oc2ccccc2cc1-c1cn(-c2ccccc2)c(=S)[nH]1,–,3.26 µM (active)
Cc1ccccc1NC(=O)CSC(=O)c1ccccc1,-114%,–
CCCCOc1ccc(Cn2c(=O)oc3ccc(C)cc32)cc1OC,–,14.6 µM (active)
Cc1cc(C)cc(NC(=O)COC(=O)c2cc(C)oc2C)c1,4.9%,–
Cc1ccc(CCNC(=O)CN2C(=O)CSc3ccc(S(=O)(=O)N4CCOCC4)cc32)cc1,–,20.6 µM (active)
CCc1ccc(C2C(C#N)=C(N)Oc3n[nH]c(CC(=O)OC)c32)cc1 (stereo unspecified),-4.43%,–
O=c1c2ccccc2nc2n1C(CSc1ccc(F)cc1)CN2 (stereo unspecified),-11.3%,–
CCOC(=O)N1CCN(C(=O)C2CCN(S(C)(=O)=O)CC2)CC1,-4.04%,–
CCn1c(SCC(=O)Nc2ccc3c(c2)OCCO3)nnc1C(C)C,-12.3%,–
O=C(c1ccncc1)N1CCN(S(=O)(=O)c2cc(C(F)(F)F)cc(C(F)(F)F)c2)CC1,-29.7%,–
COc1ccc2occ(C(=O)c3ccc(N=C(C)N(C)C)cc3)c2c1,–,23.1 µM (active)
